Reference: PubChem BioAssay AID602233 (National Center for Advancing Translational Sciences (NCATS), 2012)
Hit rate of the full screen: of about 380,000 compounds, about 170 (0.045%) were called active. Entries that show only a call come without a potency. This is one part of a sample in which actives are shown more often than they occur. Calls come from the whole dose curve; as a rule, active = well fitted inhibition curve with a large enough effect; inconclusive = small, poorly fitted or top-dose-only effect; inactive = no such curve, though single readings can be large or run the other way.

These compounds were tested against Phosphoglycerate kinase, glycosomal (Trypanosoma brucei brucei) (UniProt P07378) (assay: qHTS Assay to Find Inhibitors of Phosphoglycerate Kinase). Conditions: PGK/GAPDH coupled, Kinase-Glo luminescence, 60 min; series mostly up to 57.5 µM.
Sequence of Phosphoglycerate kinase, glycosomal (Trypanosoma brucei brucei) (P07378 whole entry, looked up): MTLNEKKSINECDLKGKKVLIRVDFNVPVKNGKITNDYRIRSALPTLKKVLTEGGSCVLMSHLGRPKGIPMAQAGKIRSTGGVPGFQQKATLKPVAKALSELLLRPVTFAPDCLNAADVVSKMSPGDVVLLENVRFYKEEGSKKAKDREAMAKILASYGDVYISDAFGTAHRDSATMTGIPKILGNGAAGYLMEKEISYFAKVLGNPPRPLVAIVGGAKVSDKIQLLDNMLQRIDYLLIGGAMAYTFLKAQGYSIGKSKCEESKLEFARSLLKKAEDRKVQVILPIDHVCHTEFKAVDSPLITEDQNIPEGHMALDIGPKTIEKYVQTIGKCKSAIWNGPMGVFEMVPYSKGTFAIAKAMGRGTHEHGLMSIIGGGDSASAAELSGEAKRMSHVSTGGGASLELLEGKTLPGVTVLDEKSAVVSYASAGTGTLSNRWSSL
Method in brief: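 Luminescent ATP detection (Kinase-Glo Plus) follows a 60-minute room-temperature incubation, with wells lacking PGK as controls. Buffer: 100 mM TEA (pH 7.6), 5 mM MgCl2, 0.01% Tween-20. Coupling enzyme GAPDH (100 nM final) supplies unstable 1,3-BPG in-well.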
Note: nearly all actives have a fitted effect of over 60% in size.
Potency is the fitted concentration of half-maximal effect.

Compound	Potency
Cc1ccc(CNC(=O)CCNS(=O)(=O)c2ccc3c(c2)oc(=O)n3C)cc1	inactive
Cc1ccc(C2CCN(C(=O)c3cnn(-c4ccccc4Cl)c3C3CCN(C(=O)OC(C)(C)C)CC3)C2)cc1 (stereo unspecified)	inactive
COc1ccc(-c2nc(Cn3c(=O)cc(C)c4c(C)nn(-c5ccccc5)c43)c(C)o2)c(OC)c1	inactive
CCOc1ccc(OCC)c(NC(=O)CN(c2ccc(C)cc2)S(=O)(=O)c2c(C)n[nH]c2C)c1	inactive
CCOC(=O)c1oc2ccc(S(=O)(=O)n3nc(-c4ccccc4OC)cc3N)cc2c1C	inactive
CC(C)c1ccc(NC(=O)CN(C)S(=O)(=O)c2ccc3c(c2)c(=O)n(C)c(=O)n3C)cc1	inactive
COc1cccc(NC(=O)c2ccc3nc(CCc4ccccc4)oc3c2)c1	inactive
O=C(COc1ccc(Cl)cc1)Nc1ccc(-c2nc3cc(Cl)ccc3o2)c(O)c1	inactive
CC(C)Cn1c(=O)c2ccccc2n2c(CCC(=O)N3CCN(c4cccc(Cl)c4)CC3)nnc12	inactive
CCOc1ccc(C2CC(=O)c3c([nH]c(C(=O)OCc4ccccc4)c3C)C2)cc1 (stereo unspecified)	inactive
Cc1c(CC(=O)N2CCN(C(=O)C3COc4ccccc4O3)CC2)c(=O)oc2c(O)c(O)ccc12 (stereo unspecified)	8.91 µM (active)
CCOc1ccc(NC(=O)c2c(NC(=O)Cc3ccccc3)sc3c2CCCCC3)cc1	inactive
CCC(=O)N1CCc2cc(S(=O)(=O)NC(CC(C)C)C(=O)NCCc3cccc(C)c3)ccc21 (stereo unspecified)	inactive
CCN(CC)S(=O)(=O)c1nnc(NC(=O)COc2ccccc2Cl)s1	inactive
Cc1c(C(=O)N(C)C)sc2c1c(=O)n(-c1ccc(F)cc1)c(=O)n2CC(=O)N(C)c1ccccc1	inactive
COc1ccc(S(=O)(=O)NCCSc2nnnn2-c2ccccc2)cc1	inactive
COc1cc(Nc2nc(-c3ccc(OC)c(OC)c3)nc3ccccc23)cc(OC)c1	inactive
O=C(OCc1cc(=O)n2nc(C3CC3)sc2n1)c1ccccc1Cl	inactive
O=C(Cn1c(=O)n(Cc2ccccc2)c(=O)c2sc3ccccc3c21)Nc1ccccc1F	inactive
CCOc1ccc(N(C)S(=O)(=O)c2cc(-c3cnc(C)o3)ccc2OC)cc1	inactive
CCc1nnc(SCC(=O)Nc2cc(OC)ccc2OC)nc1CC	inactive

Compound	Potency
CCOC(=O)C(Cc1ccccc1)NC(=O)CCc1c(C)nc2c(c(C)nn2-c2ccc(C)c(C)c2)c1C (stereo unspecified)	inactive
CCc1ccccc1NC(=O)c1cnn(-c2ccc(F)cc2)c1C1CCNCC1	inactive
O=C(Cn1c(=O)n(Cc2cccs2)c(=O)c2cccnc21)Nc1ccc(F)cc1	inactive
Cc1ccc(NC(=O)c2oc3ccc(S(=O)(=O)N4CCCCC4)cc3c2C)cc1Cl	inactive
COc1ccccc1C1C(C(=O)N2CCCCC2)=C(C)Nc2nc3ccccc3n21 (stereo unspecified)	inactive
COc1ccc(N2CCN(C(=O)c3c(C)oc4nc(C)nc(N5CCCC5)c34)CC2)cc1	inactive
CCn1c2ccccc2c2nnc(SCC(=O)O)nc21	inactive
COc1ccc(CCNc2ncnc3onc(-c4ccc(Cl)cc4)c23)c(OC)c1	inactive
CCOc1ccccc1NC(=O)Cn1c2ncccc2c(=O)n1-c1ccc(C)c(C)c1	inactive
COc1cc(NS(=O)(=O)c2ccc3c(c2)OCC(C(=O)N2CCCC2)O3)cc(OC)c1 (stereo unspecified)	inactive
COc1ccc(SCc2cc(=O)c3ccc(C)c(C)c3[nH]2)cc1	inactive
Fc1ccc(-c2nn(-c3ccccc3Cl)c3c2cnc2ccccc23)cc1	inactive
COc1ccc(C(=O)N2CCC(c3nc4ccccc4o3)CC2)cc1	inactive
CCc1cccc(-n2nnc(-c3nsc(NC(=O)c4ccc(C)cc4)n3)c2C)c1	inactive
COc1ccccc1NC(=O)c1oc2ccccc2c1NC(=O)C(C)C	inactive
Cc1ccccc1C(=O)Nc1nnc(S(=O)(=O)N(C)c2ccc(Cl)cc2)s1	inactive
CCCN(CCC)CCNC(=O)c1ccc2c(c1)NC(=O)C(CS(=O)(=O)Cc1cccc(Br)c1)N2 (stereo unspecified)	inactive
Cc1ccccc1CSc1nc(-c2ccccc2)nc2c1Cc1c(CO)cnc(C)c1O2	inactive
COc1ccc(C2=CC(c3ccccc3Cl)n3nc(-c4ccc(Cl)cc4)nc3N2)cc1 (stereo unspecified)	inactive
O=C(Cn1cc(SCc2cccc(Cl)c2)c2ccccc21)N1CCCCC1	inactive
COc1ccc(Cc2nc3ccc(C(=O)NCc4ccc(OC)cc4OC)cc3o2)cc1	inactive

Compound	Potency
O=C(CC1N=C2c3ccccc3N=C(SCc3cccc(Cl)c3)N2C1=O)NCc1ccc2c(c1)OCO2 (stereo unspecified)	inactive
Cc1c(Cl)cccc1NC(=O)C(=O)NCCc1csc2nc(-c3ccccc3F)nn12	inactive
CCc1cnc2c(c1SCC(=O)N1CCC(C)CC1)c(=O)n(C)c(=O)n2C	inactive
O=C(NCc1cccnc1)C(=O)NCC(c1cccnc1)N1CCN(c2ccccc2)CC1 (stereo unspecified)	inactive
COc1ccc(-n2c(=O)c3sc4ccccc4c3n(CC(=O)Nc3cccc(C)c3)c2=O)cc1	inactive
CCCNC(=O)c1ccc2c(c1)ncn2-c1ccc(C)cc1C	inactive
Cc1ccc(-c2onc(C)c2C)cc1S(=O)(=O)Nc1ccccn1	inactive
NC(=O)[C@H]1CC2(CC(c3cccc(NC(=O)[C@H]4CCC(=O)N4)c3)=NO2)CN1C(=O)c1ccccc1C(=O)c1ccccc1 (stereo partly specified)	inactive
Cc1cccc(N2CCN(c3c(CN4CCCC4)c(=O)oc4ccccc34)CC2)c1C	inactive
Cc1sc(C2C(C#N)=C(N)N(c3cccc(Cl)c3)C3=C2C(=O)CCC3)cc1CN1CCOCC1 (stereo unspecified)	inactive
COc1cccc(NC(=O)N(Cc2cn(C)c3ccccc23)C2CCCCCC2)c1	inactive
CC(C)Cn1c(-c2ccc(S(=O)(=O)N3CCOCC3)cc2)csc1=Nc1cc(Cl)ccc1Cl	inactive
Cc1cc(C)c(NC(=O)c2cc3sc(Cl)cc3n2C)c(C)c1	inactive
C=C(C)C(=O)Nc1cccc(C2=NOC3(C2)C[C@H](C(N)=O)N(C(=O)C(c2ccccc2)c2ccccc2)C3)c1 (stereo partly specified)	7.94 µM (active)
COC(=O)c1ccc(Cn2c(SCC(=O)N(C)c3ccccc3)nc3ccccc32)cc1	inactive
CN1c2ccc(Cl)cc2-c2nc(SCC(=O)Nc3cc(F)ccc3F)ncc2S1(=O)=O	inactive
O=C(c1cnn(-c2ccc(F)cc2)c1-n1cccc1)N1CCN(c2ccc(F)cc2)CC1	inactive
O=C(NCc1ccc(F)cc1)c1ccc(Cn2c(SCc3ccc(F)cc3)nc3cccnc32)cc1	inactive
O=C(COc1ccc(Cl)cc1)N(Cc1ccco1)Cc1ccco1	inactive
COc1ccccc1CNC(=O)c1ccc(-n2c(C)cc3c2CCCC3)cc1	inactive
CCOc1ccc(-n2nc3ccc(NC(=O)c4ccc(OC)c(Cl)c4)cc3n2)cc1	inactive

Compound	Potency
O=C(/C=C/c1cn(CC(O)CN2CCc3ccccc32)c2ccccc12)c1ccc(Br)cc1 (stereo unspecified)	inactive
Nc1ccc2nc3c(=O)[nH]c(=S)[nH]c3nc2c1	2.51 µM (active)
Oc1ccccc1-c1nc2ccc(Cl)cn2c1Nc1ccc2c(c1)OCCO2	inactive
Cc1ccc(CCNC(=O)c2nnc(Cc3cccc(F)c3)o2)cc1	inactive
COc1ccc(CNC(=O)COCc2cc(-c3cccs3)on2)cc1OC	inactive
O=C(CCn1c(=O)c2ccccc2n(Cc2ccc(Cl)cc2)c1=O)NCc1ccc2c(c1)OCO2	inactive
COc1ccc(-n2c(SCC(N)=O)nc3c(oc4ccccc43)c2=O)cc1	inactive
CCCC(=O)Nc1cc(C(=O)NCc2ccc(OC)cc2)ccc1S(=O)(=O)c1ccc(Cl)cc1	inactive
CCCSc1nc2sc3c(c2c(=O)n1-c1cccc(Br)c1)CC(C)(C)OC3	inactive
O=C(Nc1nnc(C2CC(=O)N(c3ccc(Cl)cc3)C2)s1)c1ccco1 (stereo unspecified)	inactive
COc1cc(C(CC(=O)NCCC(C)C)N2Cc3ccccc3C2=O)cc(OC)c1OC (stereo unspecified)	inactive
C/C=C(\C)C(=O)N1CC2(CC(c3cccc(NC(=O)CCCCC)c3)=NO2)C[C@@H]1C(N)=O (stereo partly specified)	inactive
CCOc1ccccc1NC(=O)c1ccc2c(c1)CCN2S(=O)(=O)c1ccc(C)cc1	inactive
Cc1ccc(C(=O)N2c3ncnn3C3(CCCCC3)[C@@H]3CCCC[C@@H]32)cc1	inactive
CCOc1ccc(NC(=O)Cn2cc(C(=O)c3ccc(C)cc3)c(=O)c3cc4c(cc32)OCCO4)cc1	inactive
CCOC(=O)C1CCCN(S(=O)(=O)c2cc(-c3cc(C)no3)ccc2OC)C1 (stereo unspecified)	inactive
O=C(C1CCCN(S(=O)(=O)c2cccc3nonc23)C1)N1CCN(c2ccccc2F)CC1 (stereo unspecified)	inactive
Cc1ccc(-n2ncc3c(NCCCn4ccnc4)ncnc32)cc1Cl	inactive
